# Screens (PubChem)
# The full list was thinned out, with hits kept by preference.
# miR-122 inh = raises miR-122 sensor activity in Huh7 cells. AID 623901. Huh7 psiCHECK-miR122 Renilla luciferase sensor, 48 h. activation, % at 12.5 µM. 340,000 tested, 0.14% active;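 active = mean activation of 30% or more, with every replicate also reaching 30%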;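 note: 0% = median of neutral control wells and 100% = median of positive control wells; higher luciferase signal means stronger suppression of miR-122 activity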
# * hit, by the source's call.
SMILES,miR-122 inh
CC(C)NC(=O)N(C)C[C@H]1Oc2cc(C3=CCCCC3)ccc2S(=O)(=O)N([C@@H](C)CO)C[C@@H]1C,-14
C[C@H](CO)N1C[C@H](C)[C@@H](CN(C)Cc2ccc(Cl)c(Cl)c2)Oc2c(NS(=O)(=O)c3ccccc3)cccc2C1=O,-106
COCC#Cc1ccc2c(c1)O[C@H](CN(C)C(C)=O)[C@@H](C)CN([C@@H](C)CO)S2(=O)=O,-2
C[C@H](CO)N1C[C@H](C)[C@H](CN(C)C(=O)C2CCOCC2)Oc2cc(-c3ccc(C(=O)N(C)C)cc3)ccc2S1(=O)=O,4
COc1ccccc1C#Cc1ccc2c(c1)O[C@@H](CN(C)Cc1ccncc1)[C@H](C)CN([C@@H](C)CO)S2(=O)=O,11
Cc1noc(C)c1NC(=O)N(C)C[C@@H]1Oc2cc(C#CCC(C)C)ccc2S(=O)(=O)N([C@H](C)CO)C[C@H]1C,1
Cc1c(NC(=O)/C=C/c2cn(-c3ccccc3)nc2-c2ccccc2)c(=O)n(-c2ccccc2)n1C,37*
O=C1CC(c2ccco2)CC(O)=C1C=Nc1cc(Cl)ccc1O (stereo not drawn),31*
CO[C@H]1CN(C)C(=O)c2cc(NC(C)=O)ccc2OC[C@H](C)N(C(=O)c2ccccc2)C[C@H]1C,3
Cc1cc(CN(C)C(=O)c2cc(COc3ccc4ncccc4c3)on2)on1,35*
C[C@H]1CN([C@@H](C)CO)S(=O)(=O)c2ccc(-c3ccc(C(=O)N(C)C)cc3)cc2O[C@H]1CN(C)C(=O)Cc1ccccn1,-10
C[C@@H](O)C#Cc1ccc2c(c1)O[C@@H](CN(C)C(=O)c1ccncc1)[C@@H](C)CN([C@@H](C)CO)S2(=O)=O,2
C[C@H]1CN([C@@H](C)CO)C(=O)c2cc(/C=C/c3ccccc3)cnc2O[C@H]1CN(C)S(=O)(=O)c1ccc(F)cc1,17
CCCN1C[C@@H](C)[C@@H](OC)CN(C)C(=O)c2ccc(NS(C)(=O)=O)cc2OC[C@H]1C,4
CNC[C@@H]1Oc2cc(C#Cc3cccc(F)c3)ccc2S(=O)(=O)N([C@H](C)CO)C[C@H]1C,-13
COc1cccc(-c2cnc3c(c2)C(=O)N([C@@H](C)CO)C[C@@H](C)[C@@H](CN(C)C(=O)CC2CC2)O3)c1,1
CCCNC(=O)Nc1ccc2c(c1)OC[C@H](C)NC[C@H](C)[C@H](OC)CN(C)C2=O,-4
CCCCCOC(=O)c1[nH]c2c(c1C)C(=O)CC(c1ccco1)C2 (stereo not drawn),-121
COc1ccccc1-c1cnc2c(c1)C(=O)N([C@H](C)CO)C[C@H](C)[C@H](CN(C)C(=O)c1ccccc1)O2,3
COc1ccccc1NC(=O)N(C)C[C@H]1Oc2ncc(C#CCC(C)C)cc2C(=O)N([C@H](C)CO)C[C@H]1C,-1
C[C@H](CO)N1C[C@H](C)[C@@H](CN(C)C(=O)Nc2ccccc2F)Oc2ncc(-c3cccc(F)c3)cc2C1=O,-13
CCC(=O)N(C)C[C@@H]1Oc2cc(-c3cccnc3)ccc2S(=O)(=O)N([C@@H](C)CO)C[C@H]1C,-19
Cc1ccccc1-c1ccc2c(c1)O[C@@H](CN(C)C(=O)Nc1ccccc1)[C@H](C)CN([C@H](C)CO)S2(=O)=O,-3
CCCNC(=O)C[C@@H]1CC[C@H]2[C@H](COc3ccc(NC(=O)c4ccc5c(c4)OCO5)cc3C(=O)N2C)O1,-102
CC(=O)Nc1ccc(S(=O)(=O)Nc2cccc(-c3nc4ccccc4o3)c2)cc1,-138
SMILES,miR-122 inh
C[C@H](CO)N1C[C@H](C)[C@@H](CN(C)C(=O)Cc2ccccn2)Oc2ncc(-c3cccc(C(=O)N(C)C)c3)cc2C1=O,0
CCC(=O)Nc1ccc2c(c1)OC[C@H](C)N(C(=O)c1ccncc1)C[C@@H](C)[C@H](OC)CN(C)C2=O,-7
CC(=O)N(C)C[C@@H]1Oc2cc(C#CC3CCCCC3)ccc2S(=O)(=O)N([C@@H](C)CO)C[C@@H]1C,3
C[C@H]1CN([C@@H](C)CO)C(=O)c2cc(-c3cccnc3)cnc2O[C@H]1CN(C)C(=O)Nc1ccc(F)cc1,6
C[C@H](CO)N1C[C@H](C)[C@@H](CN(C)Cc2ccccc2)Oc2ncc(-c3cncnc3)cc2C1=O,-4
C[C@@H]1CN([C@@H](C)CO)C(=O)c2cc(C#CC3(O)CCCC3)cnc2O[C@H]1CN(C)Cc1ccncc1,-5
COCC#Cc1cnc2c(c1)C(=O)N([C@@H](C)CO)C[C@H](C)[C@H](CN(C)C(=O)Cc1ccccc1)O2,0
C[C@H]1CN([C@@H](C)CO)S(=O)(=O)c2ccc(C#Cc3cccnc3)cc2O[C@@H]1CN(C)C(=O)C1CC1,-15
C[C@@H]1CN([C@@H](C)CO)C(=O)c2cc(-c3ccc(C(=O)N(C)C)cc3)cnc2O[C@H]1CN(C)C(=O)c1cccnc1,-1
COc1ccccc1CNc1nc(NCC2CC2)nc2ccsc12,43*
C[C@H](CO)N1C[C@H](C)[C@H](CN(C)S(C)(=O)=O)Oc2ncccc2C1=O,1
C[C@@H]1CN([C@H](C)CO)C(=O)c2cc(-c3cncnc3)cnc2O[C@H]1CN(C)Cc1ccc(Oc2ccccc2)cc1,38*
COc1ccccc1NC(=O)N(C)C[C@H]1Oc2ncc(C#CCC(C)C)cc2C(=O)N([C@@H](C)CO)C[C@H]1C,-3
COc1ccc(C#Cc2ccc([C@H]3[C@H](CO)N4CCCCN(C(=O)Nc5ccccc5)C[C@@H]34)cc2)cc1,35*
C[C@@H]1CN([C@@H](C)CO)S(=O)(=O)c2ccc(C#C[C@@H](C)O)cc2O[C@@H]1CN(C)C,6
COc1cccc(C#Cc2ccc3c(c2)O[C@@H](CN(C)C(C)=O)[C@H](C)CN([C@@H](C)CO)S3(=O)=O)c1,-1
CN1C(=O)c2cc(NC(=O)C3CC3)ccc2OC[C@H]2O[C@H](CC(=O)NCc3cccc(F)c3)CC[C@H]21,-117
COc1ccccc1S(=O)(=O)N(C)C[C@H]1Oc2cc(/C=C/c3ccccc3)ccc2S(=O)(=O)N([C@H](C)CO)C[C@@H]1C,-52
CCOc1ccc(S(=O)(=O)Nc2cc(C)ccn2)c2ccccc12,-237
COC(=O)c1cc(=O)n2c(-c3ccc(OC)cc3)csc2n1,38*
C[C@H]1CN([C@@H](C)CO)S(=O)(=O)c2ccc(-c3ccc(C(=O)N(C)C)cc3)cc2O[C@H]1CN(C)C,5
COc1cccc(C#Cc2ccc3c(c2)O[C@@H](CN(C)C(=O)CN2CCOCC2)[C@H](C)CN([C@@H](C)CO)S3(=O)=O)c1,5
C[C@H](CO)N1C[C@H](C)[C@@H](CN(C)C(=O)c2ccccc2F)Oc2ncc(C#Cc3ccc(F)cc3)cc2C1=O,-8
C[C@@H]1CN([C@@H](C)CO)C(=O)c2cc(-c3cccc(F)c3)cnc2O[C@H]1CN(C)CC1CCCC1,10
